Test results reported in PubChem BioAssay (EPA / NIEHS).
“And” between values parts separate entries of the source, which are not always exact repeats. Equal values may be shown once. More than one record can exist for a structure, and the calls need not agree. The source made the active and inactive calls. Rule for the calls: active = hit-call score of the fitted dose curve at least 0.9, where 1 is the maximum; inactive = score below 0.9.

Assays:
[1] = biological target: Transcription factor E2F1 (Homo sapiens) (UniProt Q01094); assay: ATG_E2F_CIS: Attagene CIS-FACTORIAL HepG2 Assay for human E2F Transcription Factor 1 (AID 2282935); conditions: HepG2 Attagene cis-reporter, E2F reporter RNA transcripts; actives raise or lower the signal
Summary of the method: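 Liver-derived HepG2 cells expressing transfected promoter-driven reporter units received test chemical for 24 hours. Signal gains or losses were fitted bidirectionally against DMSO.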

[2] = ATG_E_Box_CIS: Attagene CIS-FACTORIAL HepG2 Assay for human Enhancer Box (E-box) (AID 2282936); conditions: HepG2 E-box cis-reporter transcription, actives raise or lower the signal
Summary of the method: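 In this cell-based setup, HepG2 cells bearing transfected promoter-driven reporter units were exposed to chemicals for 24 h; reporter transcripts were amplified, 6-FAM-labelled, cut with HpaI and sized by capillary electrophoresis.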

[3] = ATG_M_61_CIS: Attagene CIS-FACTORIAL HepG2 Assay for M61 Transcription Factor (Internal Marker) (AID 2282937); conditions: HepG2 Attagene CIS-FACTORIAL M61 internal marker reporter; actives raise or lower the signal
Summary of the method: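 Readout is reporter mRNA by RT-PCR, fluorescent primer extension and capillary electrophoresis, with gain or loss fitted relative to DMSO. Transfected HepG2 cells carrying endogenous-TF-driven cis reporters were exposed to chemicals for 24 hours.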

[4] = ATG_EGR_CIS: Attagene CIS-FACTORIAL HepG2 Assay for human Early Growth Response 1 (EGR1) (AID 2282938); conditions: HepG2 Attagene CIS-FACTORIAL EGR reporter mRNA; actives raise or lower the signal
Summary of the method: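 After 24 h compound exposure, RNA from reporter-transfected HepG2 cells was reverse-transcribed, PCR-amplified, fluorescently labelled and resolved by capillary electrophoresis. EGR1 reporter transcript changes, up or down, were fitted against DMSO, reflecting endogenous transcription-factor activity.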

[5] = ATG_M_19_CIS: Attagene CIS-FACTORIAL HepG2 Assay for M19 Transcription Factor (Internal Marker) (AID 2282939); conditions: HepG2 Attagene CIS-FACTORIAL M19 internal marker reporter; actives raise or lower the signal
Summary of the method: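 Chemical-treated HepG2 (24 h) with MRTU constructs; reporter transcripts detected by fluorescent RT-PCR fragment analysis on capillary electrophoresis. Internal background marker, DMSO as baseline.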

[6] = ATG_ERE_CIS: Attagene CIS-FACTORIAL HepG2 Assay for Estrogen Response Element (ERE) (AID 2282940); conditions: HepG2 ERE cis-reporter, Attagene RNA transcript; actives raise or lower the signal
Summary of the method: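 Human liver cells (HepG2) bearing transiently transfected, promoter-regulated reporter units were exposed 24 h. Reporter mRNA induction was detected by capillary electrophoresis of labelled RT-PCR products and fitted bidirectionally to DMSO.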

[7] = ATG_Ets_CIS: Attagene CIS-FACTORIAL HepG2 Assay for human Erythroblast Transformation Specific (ETS) (AID 2282941); conditions: HepG2 ETS cis-reporter transcription, actives raise or lower the signal
Summary of the method: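 RT-PCR/capillary electrophoresis fluorescence read-out of reporter mRNA; HepG2 transient multi-reporter transfection; 24 h compound exposure; gain or loss of signal fitted bidirectionally relative to DMSO.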

[8] = biological target: Hepatocyte nuclear factor 3-beta (Homo sapiens) (UniProt Q9Y261); assay: ATG_FoxA2_CIS: Attagene CIS-FACTORIAL HepG2 Assay for human Forkhead box A2 (FOXA2) (AID 2282942); conditions: HepG2 cis-reporter transcription factor activity, 24 h; actives raise or lower the signal
Summary of the method: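 Endogenous transcription factor activity is captured via cis-element-driven reporter transcripts in transfected HepG2. Total RNA taken at 24 h post-dosing; labelled RT-PCR products resolved by capillary electrophoresis. Gain or loss fitted versus DMSO.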

[9] = ATG_FoxO_CIS: Attagene CIS-FACTORIAL HepG2 Assay for human Forkhead box O (FoxO) (AID 2282943); conditions: HepG2 Attagene cis-reporter, FoxO element, mRNA; actives raise or lower the signal
Summary of the method: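 Transfected HepG2 reporter cells exposed to test chemical for 24 h; reporter RNA measured by reverse transcription, PCR and fluorescent capillary electrophoresis; curves fitted for increases and decreases against DMSO.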

[10] = ATG_GLI_CIS: Attagene CIS-FACTORIAL HepG2 Assay for human Zinc Finger Protein GLI1 (AID 2282945); conditions: HepG2, Attagene cis-factorial reporter mRNA, GLI element; actives raise or lower the signal
Summary of the method: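 Transiently transfected HepG2 cells report endogenous transcription factor activity via cis-element-driven reporter units. After 24 h compound exposure, reporter mRNA was measured by RT-PCR with capillary electrophoresis; bidirectional fitting against DMSO baseline.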

[11] = ATG_GRE_CIS: Attagene CIS-FACTORIAL HepG2 Assay for human Glucocorticoid Response Elements (GRE) (AID 2282947); conditions: HepG2 GRE cis-reporter, Attagene multiplex mRNA; actives raise or lower the signal
Summary of the method: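 Fluorescence intensity of reporter-specific cDNA fragments, separated by capillary electrophoresis, provides the signal. Constructs carry cis-regulating promoters in transiently transfected HepG2 liver cells; 24 h incubation; fitting is bidirectional against DMSO.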

[12] = ATG_ISRE_CIS: Attagene CIS-FACTORIAL HepG2 Assay for human Interferon Regulatory Factor 1 (IRF1) binding to an Interferon-Stimulated Response Element (ISRE) (AID 2282948); conditions: HepG2 ISRE cis-reporter (Attagene), mRNA transcription readout; actives raise or lower the signal
Summary of the method: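 Read-out: fluorescent RT-PCR products resolved by capillary electrophoresis, reporting endogenous transcription factor activity via ISRE-driven reporter mRNA in transfected HepG2 cells dosed for 24 h; gain or loss fitted relative to DMSO.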

[13] = ATG_M_32_CIS: Attagene CIS-FACTORIAL HepG2 Assay for M32 Transcription Factor (Internal Marker) (AID 2282949); conditions: HepG2 Attagene cis-factorial M32 reporter, mRNA; actives raise or lower the signal;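 note: background control marker of the multiplexed CIS panel rather than a real target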
Summary of the method: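 HepG2 human liver cells transiently transfected with cis-promoter-driven multiple reporter transcription units, dosed 24 h. Reporter mRNA quantified by RT-PCR, FAM-labelled primer extension, HpaI digest and capillary electrophoresis; bidirectional fit versus DMSO baseline.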

[14] = ATG_M_06_CIS: Attagene CIS-FACTORIAL HepG2 Assay for M06 Transcription Factor (Internal Marker) (AID 2282950); conditions: HepG2 Attagene CIS-FACTORIAL M06 internal marker reporter; actives raise or lower the signal
Summary of the method: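 Cells (HepG2, transiently carrying cis-driven reporter units) receive chemical for 24 h before RNA isolation. Reporter cDNA is PCR-amplified, FAM-labelled by primer extension, HpaI-digested and sized on a capillary analyser.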

[15] = biological target: Hypoxia-inducible factor 1-alpha (Homo sapiens) (UniProt Q16665); assay: ATG_HIF1a_CIS: Attagene CIS-FACTORIAL HepG2 Assay for human Hypoxia Inducible Factor 1 (HIF1A) (AID 2282951); conditions: HepG2 Attagene cis-factorial HIF1a reporter transcription; actives raise or lower the signal
Summary of the method: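 Activity is fitted in both directions relative to DMSO. Reporter transcripts are read by RT-PCR, fluorescent primer extension and capillary electrophoresis after 24 h chemical treatment. The cells are HepG2 carrying transiently transfected cis-element-driven reporter units responding to endogenous factors.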

[16] = biological target: Heat shock factor protein 1 (Homo sapiens) (UniProt Q00613); assay: ATG_HSE_CIS: Attagene CIS-FACTORIAL HepG2 Assay for human Heat Shock Transcription Factor 1 (HSE) (AID 2282953); conditions: HepG2 HSE cis-reporter, Attagene RNA transcription; actives raise or lower the signal
Summary of the method: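 Liver-derived HepG2 cells carry transiently introduced multiple reporter units governed by cis promoters. Reporter RNA measured 24 h post-dose through reverse transcription, PCR amplification, fluorescent labelling and capillary electrophoresis, normalised to DMSO.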

[17] = ATG_MRE_CIS: Attagene CIS-FACTORIAL HepG2 Assay for human Metal Responsive Element (MRE) (AID 2282954); conditions: HepG2 MRE cis-reporter transcription, Attagene multiplex; actives raise or lower the signal
Summary of the method: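 Measured here is mRNA induction from an MRE cis-element reporter in HepG2 after 24 h, quantified by fluorescence of labelled RT-PCR products on capillary electrophoresis; gain- and loss-of-signal fits use DMSO as baseline.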

[18] = ATG_GATA_CIS: Attagene CIS-FACTORIAL HepG2 Assay for human GATA Binding Protein (AID 2282944); conditions: HepG2 GATA cis-element reporter, Attagene multiplex mRNA; actives raise or lower the signal
Summary of the method: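 Transfected cis-reporter HepG2 cells were treated with chemicals for 24 hours. Total RNA was then converted to cDNA, amplified with reporter-specific primers and analysed by fluorescent capillary electrophoresis, using DMSO-treated wells as baseline.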

[19] = biological target: Hepatocyte nuclear factor 6 (Homo sapiens) (UniProt Q9UBC0); assay: ATG_HNF6_CIS: Attagene CIS-FACTORIAL HepG2 Assay for human Hepatocyte Nuclear Factor 6 (HNF6) (AID 2282952); conditions: HepG2 Attagene cis-factorial HNF6 reporter transcription; actives raise or lower the signal
Summary of the method: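 Readout: fluorescent reporter-transcript fragments resolved by capillary electrophoresis after RT-PCR, reflecting endogenous factor activity in transfected HepG2. Exposure 24 h. Gain or loss of signal fitted bidirectionally against DMSO.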

Chain of Hepatocyte nuclear factor 6 (Homo sapiens) (Q9UBC0 whole entry, looked up, the tested form may be a part): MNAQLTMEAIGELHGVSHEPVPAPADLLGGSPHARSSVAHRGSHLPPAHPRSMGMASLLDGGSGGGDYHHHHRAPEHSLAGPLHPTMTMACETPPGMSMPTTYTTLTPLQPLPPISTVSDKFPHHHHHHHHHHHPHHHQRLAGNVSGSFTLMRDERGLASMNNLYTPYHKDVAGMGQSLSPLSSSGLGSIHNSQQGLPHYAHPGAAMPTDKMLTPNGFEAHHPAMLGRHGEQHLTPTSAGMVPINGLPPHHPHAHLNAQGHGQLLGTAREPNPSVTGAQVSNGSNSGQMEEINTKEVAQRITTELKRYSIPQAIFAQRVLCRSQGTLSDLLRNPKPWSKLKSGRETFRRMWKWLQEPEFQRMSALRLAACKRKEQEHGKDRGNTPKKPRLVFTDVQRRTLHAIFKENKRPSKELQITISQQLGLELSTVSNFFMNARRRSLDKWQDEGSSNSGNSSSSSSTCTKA
Chain of Hypoxia-inducible factor 1-alpha (Homo sapiens) (Q16665 whole entry, looked up): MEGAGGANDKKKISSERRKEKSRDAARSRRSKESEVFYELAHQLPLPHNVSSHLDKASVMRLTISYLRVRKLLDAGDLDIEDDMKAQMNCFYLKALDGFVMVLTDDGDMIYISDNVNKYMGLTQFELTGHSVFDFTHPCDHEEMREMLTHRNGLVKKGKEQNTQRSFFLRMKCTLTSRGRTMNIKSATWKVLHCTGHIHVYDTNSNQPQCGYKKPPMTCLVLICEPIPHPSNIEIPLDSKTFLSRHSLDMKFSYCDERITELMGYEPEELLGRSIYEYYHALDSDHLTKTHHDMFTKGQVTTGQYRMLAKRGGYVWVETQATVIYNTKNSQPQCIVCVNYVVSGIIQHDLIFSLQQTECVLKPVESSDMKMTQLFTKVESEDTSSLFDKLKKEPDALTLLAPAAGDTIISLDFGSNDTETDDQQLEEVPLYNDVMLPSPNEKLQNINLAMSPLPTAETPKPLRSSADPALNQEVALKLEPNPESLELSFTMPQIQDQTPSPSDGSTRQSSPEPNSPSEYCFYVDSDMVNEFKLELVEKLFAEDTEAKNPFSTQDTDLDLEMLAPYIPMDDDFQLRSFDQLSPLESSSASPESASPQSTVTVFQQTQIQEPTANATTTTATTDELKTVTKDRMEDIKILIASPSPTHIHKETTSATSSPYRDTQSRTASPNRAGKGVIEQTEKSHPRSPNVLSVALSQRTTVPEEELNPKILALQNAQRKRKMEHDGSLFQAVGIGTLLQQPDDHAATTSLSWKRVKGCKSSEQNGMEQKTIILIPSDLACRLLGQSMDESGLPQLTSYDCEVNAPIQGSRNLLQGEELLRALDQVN
Chain of Hepatocyte nuclear factor 3-beta (Homo sapiens) (Q9Y261 whole entry, looked up): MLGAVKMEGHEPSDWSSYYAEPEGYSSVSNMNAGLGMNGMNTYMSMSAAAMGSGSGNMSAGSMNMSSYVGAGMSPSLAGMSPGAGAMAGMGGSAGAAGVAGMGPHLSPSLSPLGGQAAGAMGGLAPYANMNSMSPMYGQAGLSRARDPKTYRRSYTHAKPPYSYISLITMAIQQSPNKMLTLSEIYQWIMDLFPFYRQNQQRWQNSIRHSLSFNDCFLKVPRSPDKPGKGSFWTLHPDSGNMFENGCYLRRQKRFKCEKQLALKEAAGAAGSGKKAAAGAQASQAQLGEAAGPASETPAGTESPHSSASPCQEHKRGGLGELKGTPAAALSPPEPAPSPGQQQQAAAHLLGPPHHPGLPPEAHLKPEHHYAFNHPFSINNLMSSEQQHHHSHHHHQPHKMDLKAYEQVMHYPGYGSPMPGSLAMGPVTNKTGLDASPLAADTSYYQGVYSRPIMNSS
Chain of Heat shock factor protein 1 (Homo sapiens) (Q00613 whole entry, looked up): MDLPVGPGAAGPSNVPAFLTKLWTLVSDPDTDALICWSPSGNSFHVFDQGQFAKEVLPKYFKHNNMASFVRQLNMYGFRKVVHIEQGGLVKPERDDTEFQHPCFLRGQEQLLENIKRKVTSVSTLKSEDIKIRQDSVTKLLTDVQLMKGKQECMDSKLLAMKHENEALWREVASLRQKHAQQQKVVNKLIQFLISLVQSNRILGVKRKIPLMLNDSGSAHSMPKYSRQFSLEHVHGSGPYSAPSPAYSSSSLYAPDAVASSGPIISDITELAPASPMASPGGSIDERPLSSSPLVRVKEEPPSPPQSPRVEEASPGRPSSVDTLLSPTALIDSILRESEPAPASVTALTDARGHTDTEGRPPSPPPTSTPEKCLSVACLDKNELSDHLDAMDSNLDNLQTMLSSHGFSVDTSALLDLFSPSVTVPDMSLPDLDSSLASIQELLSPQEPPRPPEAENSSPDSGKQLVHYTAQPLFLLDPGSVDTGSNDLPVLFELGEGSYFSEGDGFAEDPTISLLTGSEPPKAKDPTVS
Chain of Transcription factor E2F1 (Homo sapiens) (Q01094 whole entry, looked up): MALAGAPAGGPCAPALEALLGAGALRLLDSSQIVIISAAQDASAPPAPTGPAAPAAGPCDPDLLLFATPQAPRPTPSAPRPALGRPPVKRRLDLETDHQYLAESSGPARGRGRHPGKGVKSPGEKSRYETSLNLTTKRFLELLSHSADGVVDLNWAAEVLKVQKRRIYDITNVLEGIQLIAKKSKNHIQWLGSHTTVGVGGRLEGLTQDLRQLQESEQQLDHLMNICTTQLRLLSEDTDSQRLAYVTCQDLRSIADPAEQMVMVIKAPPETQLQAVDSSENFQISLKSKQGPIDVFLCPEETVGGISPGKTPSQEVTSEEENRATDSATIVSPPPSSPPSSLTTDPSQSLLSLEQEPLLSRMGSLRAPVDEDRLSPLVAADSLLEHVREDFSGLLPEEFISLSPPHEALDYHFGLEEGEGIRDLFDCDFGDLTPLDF

## COc1ccc(C(c2ccc(OC)cc2)C(Cl)(Cl)Cl)cc1
[1]
  outcome: inactive
[2]
  AC50: 27 µM (active) and 5.64 µM (active)
  outcome: inactive
[3]
  outcome: inactive
[4]
  outcome: inactive
[5]
  outcome: inactive
[6]
  AC50: 5.09 µM (active) [middle of 4 runs]
  outcome: inactive
[7]
  outcome: inactive
[8]
  outcome: inactive
[9]
  outcome: inactive
[10]
  outcome: inactive
[11]
  outcome: inactive
[12]
  outcome: inactive
[13]
  outcome: inactive
[14]
  outcome: inactive
[15]
  AC50: 3.88 µM (active)
  outcome: inactive
[16]
  outcome: inactive
[17]
  AC50: 65.1 µM (active) and 15.6 µM (active) and 11.9 µM (active)
  outcome: inactive

## C#CCOS(=O)OC1CCCCC1Oc1ccc(C(C)(C)C)cc1 (stereo not given)
[1]
  outcome: inactive
[2]
  outcome: inactive
[3]
  outcome: inactive
[4]
  AC50: 1.46 µM (active)
[5]
  outcome: inactive
[6]
  outcome: inactive
[7]
  outcome: inactive
[8]
  outcome: inactive
[9]
  outcome: inactive
[18]
  outcome: inactive
[10]
  outcome: inactive
[11]
  outcome: inactive
[12]
  outcome: inactive
[13]
  outcome: inactive
[14]
  outcome: inactive
[15]
  AC50: 2.4 µM (active)
[19]
  outcome: inactive
[16]
  outcome: inactive
[17]
  AC50: 2.4 µM (active)

## COc1nc(NC(C)C)nc(NC(C)C)n1
[1]
  outcome: inactive
[2]
  outcome: inactive
[3]
  outcome: inactive
[4]
  outcome: inactive
[5]
  outcome: inactive
[6]
  outcome: inactive
[7]
  outcome: inactive
[8]
  outcome: inactive
[9]
  outcome: inactive
[10]
  outcome: inactive
[11]
  outcome: inactive
[12]
  outcome: inactive
[13]
  outcome: inactive
[14]
  outcome: inactive
[15]
  outcome: inactive
[19]
  outcome: inactive
[16]
  outcome: inactive
[17]
  outcome: inactive

## Fc1ccc(Oc2ccnc3cc(Cl)cc(Cl)c23)cc1
[1]
  outcome: inactive
[2]
  AC50: 5.95 µM (active)
[3]
  outcome: inactive
[4]
  outcome: inactive
[5]
  outcome: inactive
[6]
  outcome: inactive
[7]
  outcome: inactive
[8]
  outcome: inactive
[9]
  outcome: inactive
[10]
  outcome: inactive
[11]
  outcome: inactive
[12]
  outcome: inactive
[13]
  outcome: inactive
[14]
  outcome: inactive
[15]
  outcome: inactive
[19]
  outcome: inactive
[16]
  outcome: inactive
[17]
  outcome: inactive

## CNC(=O)ON=CC(C)(C)SC
[1]
  AC50: 149 µM (active)
  outcome: inactive
[2]
  outcome: inactive
[3]
  outcome: inactive
[5]
  outcome: inactive
[6]
  outcome: inactive
[7]
  outcome: inactive
[8]
  outcome: inactive
[9]
  outcome: inactive
[10]
  outcome: inactive
[11]
  outcome: inactive
[12]
  AC50: 167 µM (active)
  outcome: inactive
[13]
  outcome: inactive
[14]
  outcome: inactive
[15]
  outcome: inactive
[17]
  outcome: inactive

## CCNc1nc(Cl)nc(NC(C)C)n1
[1]
  outcome: inactive
[2]
  outcome: inactive
[3]
  outcome: inactive
[4]
  outcome: inactive
[5]
  outcome: inactive
[6]
  outcome: inactive
[7]
  outcome: inactive
[8]
  outcome: inactive
[9]
  outcome: inactive
[10]
  outcome: inactive
[11]
  outcome: inactive
[12]
  outcome: inactive
[13]
  outcome: inactive
[14]
  outcome: inactive
[15]
  outcome: inactive
[16]
  outcome: inactive
[17]
  outcome: inactive
